Experimental data taken from PubChem BioAssay AID932 (The Scripps Research Institute Molecular Screening Center, 2007).
The whole screen tested about 200,000 compounds, of which about 5,100 (2.5%) were called active. What follows is part of a selection rich in actives, with near analogues and random picks from the rest. Unmarked numbers belong to inactive results.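 Rule for the calls: active = activation above the screen-wide mean activation plus 3 SD (cut at about 130% in these data); inactive = the rest.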

assay: STAT1 signaling activators, primary screen, cell-based, HTS, luciferase reporter (AID 932); conditions: NIH 3T3 STAT1-luciferase reporter, IFN-gamma, luminescence; at 5.5 µM; active compounds read high; 100% = IFN-gamma alone, no compound;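 note: raw ratio to IFN-gamma control signal so 100% means no change and 0% no light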

SMILES	activation (% of control)
CN(Cc1nc2ccc(F)cc2[nH]1)Cc1nc(CC2CC2)no1	107%
CCSC1=NCCN1C(=O)c1ccc(S(=O)(=O)N(CC)CC)cc1	95.6%
Cc1noc(NS(=O)(=O)c2ccc(N/C=C/C(=O)c3ccccc3)cc2)c1C	113%
Cc1ccc(NC(=O)OCc2cncs2)cc1	118%
COc1ccc(N2CCN(C(=O)COc3ccc4c(C)cc(=O)oc4c3)CC2)cc1	93.8%
Cc1ccc(C(=O)N/C(=C\c2cccs2)C(=O)NCCc2ccccn2)cc1C	103%
COc1ccc(-n2c(C)nc3c(cnn3-c3ccccc3)c2=O)cc1	88.7%
CCc1ccc(NC2Nc3cc(C)nn3S2)cc1 (stereo not drawn)	171% (active)
O=C(c1ccc2c(c1)N(Cc1ccc(F)cc1)C(=O)c1ccccc1S2(=O)=O)N1CCN(c2ccccn2)CC1	97.5%
N#C/C(=C/c1cccc([N+](=O)[O-])c1)c1nnc2n1CCCCC2	100%
COCc1ccc(C(=O)N2CCc3c([nH]c4ccccc34)C2c2ccccn2)s1 (stereo not drawn)	94%
CCN(CC(=O)NCc1cccs1)S(=O)(=O)c1ccc(NC(C)=O)cc1	104%
Cc1ccc(C)n1NC(=O)c1ccc([N+](=O)[O-])cc1	97.7%
COC(=O)Nc1nc2ccc(Sc3ccccc3)cc2[nH]1	135% (active)
O=C(CSc1ccsc1[N+](=O)[O-])N1CCCCC1	94.8%
N/C(=N\OC(=O)CCC1CCCCC1)c1ccccn1	130% (active)
COc1ccc(CS(=O)/C(Cl)=C(/Cl)C(=O)Nc2ccc(OC)nc2)cc1 (stereo not drawn)	279% (active)
COc1ccccc1-c1nc(SC)n[nH]1	103%
O=C(Nc1cccc(Cl)c1N1CCOCC1)c1ccc2c(c1)OCCO2	92.9%
Cc1ccc(-n2nc3cc(C)c(NC(=O)c4cccnc4)cc3n2)cc1	118%
Cc1cc(Br)ccc1NC(=O)C1CCCO1 (stereo not drawn)	107%
CCCC(=O)Nc1cccc(-c2cn3ccsc3n2)c1	108%
Cc1cc(C(=O)NCCCc2ccccc2)no1	110%
CCOC(=O)c1c(CN(C)C)n(-c2ccccc2)c2cc(Br)c(O)cc12	101%
O=C(OCC(=O)c1c[nH]c2ccccc12)c1cccc(O)c1	93.7%

SMILES	activation (% of control)
CCOC(=O)NC(=O)C(=CNc1cccc(OC)c1)C(=O)NC(=O)OCC	93.9%
COc1ccc(OC)c(N=Cc2c(O)[nH]c3ccccc23)c1	115%
CCOC(=O)c1cnc2[nH]c3ccccc3n2c1=O	104%
Cc1ccc(N=Cc2c(O)n(-c3nccs3)c(=O)c3ccccc23)c(C)c1	105%
CCC(=O)Nc1cccc(NC(=O)c2cccnc2)c1	98.6%
Cc1ccc(-n2[nH]c(C)c(/C=N/NC(=O)c3cccc([N+](=O)[O-])c3)c2=O)cc1C	101%
Cc1nnc(SCC2=C(C(=O)O)N3C(=O)C(NC(=O)Cn4nc(C)c(Cl)c4C)C3SC2)s1 (stereo not drawn)	99.2%
O=C(CS(=O)(=O)Cc1ccccc1)NCC1CCCO1 (stereo not drawn)	94.5%
O=C(Nc1cccc(F)c1)c1coc(=O)c(Br)c1	89.3%
COc1ccccc1-c1cc(C(=O)N2CCCCC2)no1	164% (active)
Cc1nc2cc(NC(=O)NCc3ccccc3)ccc2o1	111%
Oc1ccc(-c2csc(Nc3cccnc3)n2)cc1	110%
COc1ccc2nc(Nc3nc(-c4cc5ccccc5oc4=O)cs3)sc2c1	103%
COc1ccc(-c2nc(-c3ccccc3)no2)c(OC)c1	43.8%
O=C(CSc1nnc2ccc(-c3ccncc3)nn12)N1CCCCC1	95.3%
Cc1ccc(-n2c(C)cc(/C=C(\C#N)C(=O)NCC3CCCO3)c2C)cc1 (stereo not drawn)	140% (active)
c1ccc(CCc2nc(-c3ccncc3)no2)cc1	117%
CC(C)c1ccc(C(=O)NCCCc2ccccc2)cc1	131% (active)
CC(=O)OC(COc1ccc(F)cc1)Cn1cnc2ccccc21 (stereo not drawn)	103%
COc1ccc(-c2ccc(CCC(=O)O)n2-c2ccc(O)cc2)cc1	101%
CCn1c(/C=C/c2ccc([N+](=O)[O-])o2)nc2ccccc2c1=O	182% (active)
O=C(O)Cc1ccc(NC(=O)c2cccs2)cc1	89.8%
OC1CCCN(c2ncnc3c2nnn3Cc2c(F)cccc2Cl)C1 (stereo not drawn)	102%
CSc1nc2ccc(NC(=O)c3c(F)cccc3F)cc2s1	145% (active)
N#CC(=C1SC=CS1)c1nc(-c2ccccc2)cs1	133% (active)

SMILES	activation (% of control)
COc1cc(SC)ccc1C(=O)Nc1nc(C)cs1	12.9%
O=C(NCc1ccncc1)NC12CC3CC(CC(C3)C1)C2	94.6%
CC(=O)Cc1nsc(NC(=O)c2csc3c2CCCC3)n1	102%
O=C(c1cccs1)n1nc(NCc2ccccc2)nc1NCc1ccccc1	107%
Cc1ccc(-c2csc(NC(=O)c3cnccn3)n2)cc1C	105%
CC(C)(C)c1csc(NC2=NS(=O)(=O)c3ccccc32)n1	130% (active)
CCCC(NC(=O)c1ccco1)c1nc2ccccc2[nH]1 (stereo not drawn)	97.5%
CCOC(=O)N1CCN(C(=O)C2CCN(Cc3ccc(OC)cc3OC)CC2)CC1	94.7%
COc1ccc(C(=O)Nc2nncs2)c(OC)c1	131% (active)
CCOC(=O)/C(C#N)=C/c1ccc(N2CCCCC2)cc1	155% (active)
COc1ccc(C2CC(c3cccs3)=NN2c2ccccc2)cc1 (stereo not drawn)	93.2%
O=C(COc1ccccc1[N+](=O)[O-])NC1CC1	92.9%
COc1cc(CNc2ncn[nH]2)ccc1OCc1ccccc1C	131% (active)
CCC(NC(=O)c1ccccc1NC(=O)c1ccccc1)C(=O)NNC(=O)CSc1nc2ccccc2o1 (stereo not drawn)	94%
O=C(OCC(=O)N1CCCC1)c1ccco1	104%
CCOc1cc2[nH]c(=O)n(Cc3ccc(C(=O)NCCCN4CCCC4=O)cc3)c(=O)c2cc1OCC	92.1%
Nc1ccc(C(=O)NCc2ccccc2)cc1	100%
O=C(Nc1ccc(Sc2ccc(Br)cc2)cc1)c1ccco1	93.9%
Cc1nc2ccccc2nc(C)c1=NOCc1ccc(Cl)cc1Cl	111%
COc1ccc(-n2c(C)nn(CC3CC3)c2=O)cc1	97.8%
C/C(=N\NC(=S)NC(C)C)c1ccc(C(C)(C)C)cc1	94.3%
CC(C)CCN1CCN(Cc2ccc(C(F)(F)F)cc2)CC1CCO (stereo not drawn)	100%
CCOC(=O)c1ccc2c(c1)nc(SCC(=O)NC(C)C)n2CC	103%
O=C(Nc1cccc(-c2nnc(-c3ccccc3)o2)c1)C1CCCO1 (stereo not drawn)	120%
CCCCc1ccc(NC(=S)NCCCN2CCOCC2)cc1	96.5%

SMILES	activation (% of control)
O=C(CN(CC1CCCO1)C(=O)CNS(=O)(=O)c1ccc(F)cc1)NCc1ccco1 (stereo not drawn)	109%
CCCn1nc(C(=O)N2CCCc3ccccc32)c2ccccc2c1=O	97.4%
Cn1nnc2cc(C(=O)NCCC3=CCCCC3)ccc21	153% (active)
O=C(Cc1c(F)cccc1Cl)Nc1ccc(-n2cnnn2)cc1	98.6%
Clc1ccc(-c2nnc(SCc3nc4ccccc4s3)o2)cc1	122%
O=C(/C=C/c1ccco1)Nc1ccc(Oc2ccccc2)cc1	134% (active)
C=CCNC(=O)/C=C/c1ccc(C(C)C)cc1	120%
CC(=O)c1cnc(SCCN2C(=O)c3ccccc3C2=O)nc1C	95.5%
CCNC(=S)N1CCC(c2nc3cc(C)c(C)cc3[nH]2)CC1	96.7%
COc1ccc(/C=N/NC(=O)Cn2cc(C(F)(F)F)ccc2=O)cc1	97.9%
CC(=O)Nc1ccc(NC(=O)COc2ncnc3ccccc23)cc1	93.2%
Cc1ccc2sc(NNC(=O)c3ccc4c(c3)OCCO4)nc2c1C	104%
CCN(CCn1cccn1)Cc1cn[nH]c1-c1ccc(OC)cc1F	89%
O=C(Nc1cccc(CCc2ccccn2)c1)c1ccc(Cl)cc1	96.1%
Cc1ccc(NC(=O)Nc2ccccc2)c(Br)c1	164% (active)
Cc1cccc(C)c1N1CCN(S(=O)(=O)N2CCCCC2)CC1	96.7%
CC(/C=N/NC(=O)c1cc(-c2ccc3ccccc3c2)n[nH]1)=C\c1ccco1	131% (active)
CCC(C)(NC(=O)c1ccccn1)C(=O)NC1CCCCC1 (stereo not drawn)	95.5%
Cc1cc(NC(=O)CSc2nccn2-c2ccc([N+](=O)[O-])cc2)no1	95.1%
Cc1ccnc(NC(=O)c2ccoc2C)c1	127%
C/C(=C\C(=O)c1ccc(Br)cc1)N1CCCCC1	105%
O=C(Cc1csc(Nc2nc(=S)[nH]c3ccccc23)n1)NCCCN1CCN(c2cccc(Cl)c2)CC1	90.9%
Cc1nonc1NC(=O)CSc1nc2ccccc2cc1C#N	117%
